Assay outcomes (PubChem)
Pf growth 48h = P. falciparum growth inhibition at 48 hours (one generation). Potency, µM (titrated, usually from 28.7 µM), inactives show at the top dose activity change, negative = inhibition, actives largely listed as inhibitors. AID 504832. P. falciparum luciferase growth in erythrocytes, 48 h. hit rate 5.9% among 310,000; also: % is scaled to controls: 0 for no effect and ±100 for the full control effect
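First compound was added to culture medium, then infected red cells at 0.1% parasitemia and 2% hematocrit (final). After incubation at 37 C under 5% CO2, luciferase detection reagent was dispensed and light output recorded.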
NS1 function inh = blocks influenza NS1 protein function. hit rate 0.4% among 270,000. Potency, µM (doses to about 46.1 µM), inactives show at the highest dose activity, positive = more growth; calls by dose curve; also: actives are rising curves; nearly all actives have a fitted effect of over 50% in size
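Compounds were scored for reversing the slow growth caused by influenza A NS1 in S. cerevisiae, measured by optical density at 600 nm. Assay medium contained 2% galactose at pH 6.0; NS1-free yeast of the same strain were the positive control.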
Pf growth 96h = P. falciparum growth inhibition at 96 hours. hit rate 6.9% among 320,000. P. falciparum luciferase reporter growth, 96 h. Potency, µM (doses to about 28.7 µM), inactives show at the top dose activity change, negative = inhibition, actives largely listed as inhibitors; also: % is scaled to controls: 0 for no effect and ±100 for the full control effect
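Infected RBCs, 2% Hct / 0.05% parasitemia final; luciferase-reporter P. falciparum; cpd 96 h, 37 C, 5% CO2; luciferase detection reagent; luminescence.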
RE007 growth inh = less growth of the S. pombe RE007 Vpr strain | S. pombe RE007 Vpr strain, BacTiter-Glo ATP luminescence, 24 h | Potency, µM (doses to about 92.2 µM), for inactives: at the top dose activity change, negative = less growth, usual class: inhibitors | hit rate 0.21% among 360,000 | AID 651644; active = well fitted falling curve with a large enough effect; inconclusive = small, poorly fitted or top-dose-only effect; inactive = no such curve, though single readings can be large or run the other way; also: % is scaled to controls: 0 for no effect and ±100 for the full control effect; nearly all actives have a fitted effect of over 50% in size
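Fission yeast strain RE007, carrying one chromosomally integrated HIV-1 vpr copy, was seeded at OD 0.01 in PMG+AL medium with 23 nL pinned compound. After 24 h at 30 °C and 99% humidity, viability was read by BacTiter-Glo luminescence.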
SARS PLP yeast = blocks SARS-CoV papain-like protease in a yeast assay; S. cerevisiae expressing SARS-CoV PLpro, growth rescue; Potency, µM (highest dose often 32.9 µM), for the others: at the top dose activity, positive = growth rescue, actives largely listed as activators; hit rate 0.19% among 330,000; AID 485353; calls by dose curve; also: 0% is about no effect; nearly all actives have a fitted effect of over 55% in size
An asterisk follows results filed as active; ? = inconclusive; · = no result shown; [ ] = remark or other dose. Sampled rows, rich in hits. Any-hit rate of the full collection: about 9.5%. Unless noted, calls follow the shape of the dose curve; as a rule, active = well fitted inhibition curve with a large enough effect; inconclusive = small, poorly fitted or top-dose-only effect, or another doubt; inactive = no such curve, though single readings can be large or run the other way. Potency is read from the fitted curve at half-maximal effect.

SMILES | Pf growth 48h | NS1 function inh | Pf growth 96h | RE007 growth inh | SARS PLP yeast
CC1(C)N([O-])C(c2cccs2)=C[N+]1=O | 2% | 6% | 10µM* | -5% | 6%
COc1cc2ccccc2cc1C(=O)OCC(=O)N(CC(C)C)c1c(N)n(Cc2ccccc2)c(=O)[nH]c1=O | 10µM* | · | ? | -8% | 1%
Cc1cc(C)n2nc(-c3ccc(Cl)cc3)cc2n1 | 170% | -8% | 212% | -4% | -2%
CCOc1ccc(Nc2n[nH]c(=S)s2)cc1 | ? | 6% | 2.9µM* | -1% | -10%
CCOC(=O)c1cnc(SCc2cccc3ccccc23)nc1N | · | -1% | 4.7µM* | 11% | 10%
O=C(Nc1ccc2c(c1)OCCO2)C(c1ccncc1)n1c(=O)c(-c2cc3ccccc3[nH]2)nc2ccccc21 (stereo not given) | · | · | · | 1% | ·
Nc1nc2c(c(=O)[nH]1)CN(c1ccc(S(N)(=O)=O)cc1)CN2 | · | 1% | · | · | ·
CCC1(c2ccc(OC)cc2)NC(=O)N(CC(=O)c2ccc3c(c2)OCCO3)C1=O (stereo not given) | ? | · | ? | 12% | 1%
CC(Oc1cccnc1[N+](=O)[O-])C(=O)Nc1cccc(Cl)c1 (stereo not given) | -30% | · | ? | -17% | 2%
CC(Sc1nnc(C2CC2)n1C)C(=O)Nc1ccc(N2CCOCC2)cc1 (stereo not given) | 3% | · | 29% | -3% | -2%
Cc1cc(C)c(C)c(S(=O)(=O)NCc2ccc(C(=O)N3CCCC3)cc2)c1C | 6.6µM* | -3% | ? | -6% | 18%
CCOc1cc2c(cc1OCC)-n1cccc1C(c1ccccc1O)NC2 (stereo not given) | 8.3µM* | 2% | 6% | -8% | -1%
Cc1oc(-c2cc(F)ccc2F)nc1CN(C)Cc1ccc2nccnc2c1 | ? | -3% | 2.9µM* | -3% | -1%
CCCCN(C(=O)c1cc(-c2ccc(F)cc2)nc2ccccc12)c1c(N)n(CCCC)c(=O)[nH]c1=O | ? | · | 7.4µM* | 1% | 8%
CC(C)CN1CCC(=O)N([C@H](CSc2ccccc2)Cc2ccccc2)CC1 | ? | -10% | 13µM* | -18% | 2%
COc1cc2c(cc1OC)CN(CC(=O)Nc1ccccc1C(=O)NC1CC1)CC2 | ? | · | -75% | 12% | 8%
FC(F)(F)c1ccccc1Cc1c(-c2cccc(Cl)c2)nc2c3ccccc3ccn12 | · | · | · | -21% | ·
O=C(Nc1nc(-c2ccccn2)cs1)c1ncc(Cl)c(Cl)c1Cl | ? | -163% | 13µM* | ? | ·
COc1ccc(NC(=O)CN(c2ccc([N+](=O)[O-])cc2)S(=O)(=O)c2ccccc2)cc1 | ? | ? | -26% | -17% | -8%
O=[N+]([O-])c1ccc2c(c1)ncn2CCc1ccccc1 | ? | -24% | 0.52µM* | -17% | -7%
CCc1ccc(C(=O)COC(=O)C2=NN(c3ccccc3)C(=O)CC2)cc1 | · | · | · | -5% | 0%
CCn1c(O)c(N=NC(=O)c2cccnc2)c2cc(Br)ccc21 | 10µM* | -2% | ? | -5% | 1%
COc1ccc(N2CCN(CCNC(=O)c3c(C)cc(=O)oc3C)CC2)cc1 | 12µM* | -3% | ? | -11% | -1%
COc1ccc(S(=O)(=O)NC2CC3CCC2C3)cc1 (stereo not given) | 8% | -107% | 8.3µM* | 20% | -15%
CCC(c1nnnn1Cc1ccco1)N1CCN(c2cc(Cl)ccc2C)CC1 (stereo not given) | ? | -36% | 1.5µM* | 0% | -5%
SMILES | Pf growth 48h | NS1 function inh | Pf growth 96h | RE007 growth inh | SARS PLP yeast
Nc1ncc2c(n1)-c1ccccc1CC2 | 3.7µM* | -1% | 39% | -8% | -5%
CCOC(=O)c1c(NC(=S)N2CCCCC2)sc2c1CCN(C(=O)OCC)C2 | ? | 2% | ? | -25% | 1%
CCNC(=S)Nc1ccc2c(c1)c(=O)n(C)n2-c1ccc(C(C)(C)C)cc1 | · | · | · | 32% | ·
CCCn1cnc2scc(-c3ccc(C)c(C)c3)c2c1=O | 2% | -22% | 10µM* | 7% | -9%
COc1cccc(C(=O)OC(C)C(=O)NCC2CCCCC2)c1 (stereo not given) | -9% | · | 20% | 8% | 11%[6.58 µM]
COc1ccc(C(=O)NCCc2ccc(Cl)cc2)cc1S(=O)(=O)N1CCCCC1C (stereo not given) | ? | · | ? | -9% | -9%
O=C(Nc1cccc(S(=O)(=O)N2CCCC2)c1)[C@H]1C[C@H](O)[C@@H](CO)O1 | · | · | · | 13% | ·
COCCOc1cc(N(CC(=O)N(C)C)S(=O)(=O)c2ccccc2)c(Cl)cc1Cl | 4% | 2% | 12µM* | -20% | 1%
COc1ccc(/C=C/C(=O)N(C)CC(=O)Nc2cccc(F)c2)cc1S(=O)(=O)N1CCCCC1 | ? | · | 0% | 3% | -7%
CCOC(=O)C(CCCOc1ccccc1C)C(=O)OCC | -22% | -50% | 9.3µM* | 1% | -29%
CCN(CC)S(=O)(=O)c1ccc2c(c1)c(=O)c(C(=O)NCc1ccc3c(c1)OCO3)cn2C | -10% | 0% | -5% | · | -4%
COc1ccc(-c2csc3ncnc(Cl)c23)cc1 | 1.3µM* | -2% | 19% | -16% | 1%
Cc1sc2ncnc(N3CCC(C(=O)NNC(=O)c4ccccc4Cl)CC3)c2c1C | ? | -11% | 8.3µM* | -5% | 3%
COc1ccc(-c2nc3ccc(C)cn3c2NCc2ccccc2)cc1SC1CCCCC1 | 10µM* | · | 6.6µM* | ? | 1%
CC(C)[C@H](NC(=O)c1ccc(Cl)cc1Cl)C(=O)NNC(=O)c1ccco1 | · | · | · | 11% | 0%
CCOC(=O)c1c(C)[nH]c(C)c1C(=O)COC(=O)/C=C/c1cccc(C(F)(F)F)c1 | 15µM* | 4% | ? | 14% | -35%
CCOC(=O)N/N=C/c1ccc(N2CCOCC2)s1 | 2.6µM* | 3% | 38% | 4% | 7%
COc1ccc(C(=O)/C=C/c2ccc(OC)c(CN3CCOCC3)c2)cc1 | -1% | 7% | 25% | -8% | 23%
COc1ccc(C(=O)OCC(=O)NCc2ccc3c(c2)OCO3)cc1S(=O)(=O)N1CCOCC1 | · | · | · | 8% | 3%
CCCCCC(=O)Nc1ccccc1N1CCOCC1 | -4% | -3% | 23% | 9% | 7%
